# Test results published in PubChem BioAssay (Tox21).
# Records with an inconclusive call do not appear. A number with no mark means an inactive call. Calls come from the whole dose curve; as a rule, active = well fitted cell-killing curve with a large enough effect in the repeat runs; inconclusive = weak or mixed curves, or effect the other way; inactive = flat fitted curve, though single readings scatter.
# Assay: qHTS assay to identify small molecule agonists of the constitutive androstane receptor (CAR) signaling pathway - cell viability counter screen (AID 1224836); note: nearly all actives have a fitted effect of over 45% in size
# Conditions: HepG2-CYP2B6-hCAR viability, CellTiter-Fluor, 23 h, PK11195 added to every well; series mostly up to 92.4 µM; viability change, negative = cytotoxic: at the top concentration
# Source text: U.S. Tox21 Program National Center for Advancing Translational Sciences [NCATS] NIH Chemical Genomics Center [NCGC] U.S. Environmental Protection Agency [EPA] National Institutes of Environmental Health Sciences [NIEHS] National Toxicology Program [NTP] U.S. Food and Drug Administration [FDA] Tox21 Assay Overview: The constitutive androstane receptor (CAR) is a nuclear receptor which regulates multiple drug metabolizing enzymes (DMEs) and transporters. Activating CAR will generally increase the transcription and subsequent translation of CYP2B6 and CYP3A4. These two DMEs represent about 50% of the drug metabolizing potential in the body. […] Recently, there have also been studies performed indicating CARs role in energy metabolism and cancer therapy. Therefore, inducing CARs activity could have a potential effect on diabetes and cancer. Identifying environmental toxins and compounds which modulate CAR, through the use of the Tox21 10K compound collection, will be an important step in determining the toxicity and potential therapeutic effects these factors will have on the human body. To differentiate true CAR agonists from cytotoxic substances, the assay is multiplexed with a cell viability assay.
# Tox21 Assay Protocol Summary: A double-stable (hCAR and CYP2B6-2.2kb) transfected cell line, derived from human hepatoma (HepG2) cells, was utilized for the duration of the quantitative high-throughput screens. The HepG2-CYP2B6-hCAR cells were dispensed at 2500 cells/4 uL/well in 1536-well white solid bottom plates using a Multidrop Combi. After the assay plates were incubated at 37 C/5% CO2 for 4 hrs, 23 nL of compounds at 15 concentrations (from 5-48 columns) or positive control (from 1 to 4 columns) were transferred to the assay plates using a Pintool station. One uL of PK11195 (final concentration = 0.75 uM) was added, using a Flying Reagent Dispenser, inside each well. After a 23 hr incubation period at 37 C/5% CO2, 1 uL of CellTiter-Fluor reagent was added into each well of the assay plates using a Flying Reagent Dispenser. The fluorescence intensity in the plates was then measured using a ViewLux plate reader.
# % is set by controls: 0 for no effect and ±100 for the full control effect.
row,SMILES,"viability change, negative = cytotoxic"
1,CCO[Si](CCCN=C=O)(OCC)OCC,8.58%
2,CC(=O)CCc1ccc(O)cc1,-1.01%
3,CCCCc1ccc2cccc(S(=O)(=O)O)c2c1,-13.7%
4,CC(CCO)CCCC(C)(C)O (stereo not given),2.18%
5,CCCCCOC(=O)Nc1nc(=O)n([C@@H]2O[C@H](C)[C@@H](O)[C@H]2O)cc1F,16.7% [at 42.5 µM]
6,CCN(CC)S(=O)(=O)c1ccc(C(=O)O)cc1,4.43% [at 42.5 µM]
7,COC[C@H](c1ccc(C(F)(F)F)cc1)N1CCN(C2(C)CCN(C(=O)c3c(C)ncnc3C)CC2)C[C@H]1C,2.05% [at 42.5 µM]
8,CCCCC=O,3.47%
9,NS(=O)(=O)c1cc2c(cc1Cl)NC(CSCc1ccccc1)=NS2(=O)=O,5.39% [at 42.5 µM]
10,CC(C)[C@H](N)C(=O)OCCOCn1cnc2c(=O)[nH]c(N)nc21,-7.72% [at 42.5 µM]
11,CC(O)CN(CCCN(C)C)CCCN(C)C (stereo not given),-1.57%
12,COCc1ccc(COC)cc1,4.39%
13,CC(C)c1cccc(C(C)C)c1N,2.71%
14,CN(C)CCn1nnnc1SCC1=C(C(=O)O)N2C(=O)[C@@H](NC(=O)Cc3csc(N)n3)[C@H]2SC1,3.17% [at 42.5 µM]
15,C#CC(C)(O)CC(C)C (stereo not given),-0.885%
16,COC(=O)CCCCCCCCC(=O)OC,6.19%
17,CC1CCN(CCCC(=O)c2ccc(F)cc2)CC1,0.0867% [at 42.5 µM]
18,Cc1ncc(CSSCc2cnc(C)c(O)c2CO)c(CO)c1O,8.76% [at 42.5 µM]
19,CC(C)(C)N(CCO)CCO,5.82%
20,CC12CCC(CC1=O)C2(C)C (stereo not given),1.37%

row,SMILES,"viability change, negative = cytotoxic"
1,COC(C(=O)O)c1ccccc1 (stereo not given),4.3%
2,CC(C=O)Cc1ccc(C(C)C)cc1 (stereo not given),9.81%
3,OC1OC[C@@H](O)[C@H](O)[C@H]1O (stereo not given in full),3.16%
4,NC(=S)Nc1cccc2ccccc12,-0.893% [at 8.39 µM]
5,OCCN1C[C@H](O)[C@@H](O)[C@H](O)[C@H]1CO,9.43% [at 42.5 µM]
6,CCOC(=O)Cn1c(=O)sc2cccc(Cl)c21,8.45%
7,CCC(C(=O)NC(N)=O)c1ccccc1 (stereo not given),-21.2%
8,CC1(C)SC(C)(C)SC(C)(C)S1,6.48%
9,CC(=O)O[C@H](CC(=O)[O-])C[N+](C)(C)C,0.689%
10,C1CCCCCCCCCCC1,-17.1% [at 19 µM]
11,COc1cc(O)cc(O)c1,7.13% [at 42.5 µM]
12,Cc1ccc(N)cc1[N+](=O)[O-],4.69%
13,CCN1CCN(c2cc3c(cc2F)c(=O)c(C(=O)O)cn3C2CC2)CC1,5.35% [at 42.5 µM]
14,Fc1ccccc1-c1ccccc1,-2.68%
15,O=C(CCOCCOCCOCCOCCC(=O)Nc1c(I)cc(I)c(C(=O)O)c1I)Nc1c(I)cc(I)c(C(=O)O)c1I,0.0334% [at 42.5 µM]
16,O=[N+]([O-])c1ccc(Oc2ccc([N+](=O)[O-])cc2)cc1,3.9%
17,CSc1nc(NC2CC2)nc(NC(C)(C)C)n1,2.55%
18,CC(C)(C)C(=O)/C=C/c1ccc(Cl)cc1,-3.42%
19,CN(C)C(=O)Nc1ccccc1,3.96%
20,N#CCN(CC#N)CCN(CC#N)CC#N,2.59%
